Where a name gives a salt, the structure may show the parent alone. ± gives the standard deviation of the averaged measurements. Whole data set: some 2,000 compounds, median “relative cell viability vs DMSO, compound alone” near 1.1, cut for the lowest 2% near 0.29. The list comes from a sample in which the lowest values are over-represented; it also holds similar structures and randomly drawn compounds.
Each compound was assayed on TE10 (assay: relative cell viability vs DMSO, compound alone (fraction); TE10 is an esophageal squamous carcinoma line; higher = less cytotoxic). Conditions: 2 µM; 48 h.
Method: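 TE10 ESCC cells (1,000/well, 384-well plates) were treated with Selleck bioactive library compounds at 2 uM alone for 48 h. Viability was read by CellTiter-Glo and expressed relative to DMSO wells. Two technical replicates (A, B).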

Structure (SMILES)	relative cell viability
CCOC(=O)[C@H](CCc1ccccc1)N[C@H]1CCCN2CCC[C@@H](C(=O)O)N2C1=O [Cilazapril Monohydrate]	1.011 ± 0.004
Nc1nc(F)nc2c1ncn2[C@@H]1O[C@H](COP(=O)(O)O)[C@@H](O)[C@@H]1O [Fludarabine Phosphate]	0.214 ± 0.058
Nc1ncnc2c1ncn2[C@@H]1O[C@H](CO)[C@@H](O)[C@H]1O [Adenosine]	1.165 ± 0.0028
Nc1nc(Cl)nc2c1ncn2[C@@H]1O[C@H](CO)[C@@H](O)[C@@H]1F [Clofarabine]	0.932 ± 0.038
Nc1nc2c(ncn2[C@@H]2O[C@H](CO)[C@@H](O)[C@H]2O)c(=O)[nH]1 [Guanosine]	1.06 ± 0.032
Nc1ncnc2c1ncn2[C@@H]1O[C@H](CO)[C@@H](O)[C@@H]1O [Vidarabine]	1.08 ± 0.033
Nc1nc(F)nc2c1ncn2[C@@H]1O[C@H](CO)[C@@H](O)[C@@H]1O [Fludarabine]	0.291 ± 0.0055
CCN(CC)CCOC(=O)c1ccc(N)cc1Cl [Chloroprocaine HCl]	1.15 ± 0.027
Nc1nc2c(ncn2COC(CO)CO)c(=O)[nH]1 [Ganciclovir]	1.069 ± 0.0057
O=C(/C=C/N1C[C@H]2C[C@@H]1CN2c1ccccn1)c1ccccc1O	1.06 ± 0.02
COc1ccc(-n2nc(C(N)=O)c3c2C(=O)N(c2ccc(N4CCCCC4=O)cc2)CC3)cc1 [Apixaban]	1.1 ± 0.027
Cc1coc2c1C(=O)C(=O)c1c-2ccc2c(C)cccc12 [Tanshinone I]	1.11 ± 0.051
CO[C@H]1/C=C/O[C@@]2(C)Oc3c(C)c(O)c4c(O)c(c(/C=N/N5CCN(C)CC5)c(O)c4c3C2=O)NC(=O)/C(C)=C\C=C\[C@H](C)[C@H](O)[C@@H](C)[C@@H](O)[C@@H](C)[C@H](OC(C)=O)[C@@H]1C [Rifampin]	1.049 ± 0.003
O=C(/C=C/n1cnc(-c2cc(C(F)(F)F)cc(C(F)(F)F)c2)n1)N1CC(F)(F)C1	0.473 ± 0.06
COc1cc(-c2ncn(/C=C\C(=O)OC(C)C)n2)cc(C(F)(F)F)c1	0.26 ± 0.011
O=C(/C=C\n1cnc(-c2cc(C(F)(F)F)cc(C(F)(F)F)c2)n1)NNc1ccccn1 [Verdinexor (KPT-335)]	0.3315 ± 0.0025
O=C(/C=C\n1cnc(-c2cc(C(F)(F)F)cc(C(F)(F)F)c2)n1)NNc1cnccn1	0.2768 ± 0.0027
CCN(CC)CCNC(=O)c1c(C)[nH]c(/C=C2\C(=O)Nc3ccc(F)cc32)c1C [Sunitinib Malate]	1.11 ± 0.037
CCN(CC)CCNC(=O)c1c(C)[nH]c(/C=C2\C(=O)Nc3ccc(F)cc32)c1C [Sunitinib]	1 ± 0.095
Cc1[nH]nc2ccc(-c3cncc(OC[C@@H](N)Cc4ccccc4)c3)cc12	0.5847 ± 0.0027
C[C@]12CC[C@H](O)CC1=CC[C@@H]1[C@@H]2CC[C@]2(C)C(n3cnc4ccccc43)=CC[C@@H]12 [Galeterone]	1.06 ± 0.14
CO[C@H]1C[C@@H]2CC[C@@H](C)[C@@](O)(O2)C(=O)C(=O)N2CCCC[C@H]2C(=O)O[C@H]([C@H](C)C[C@@H]2CC[C@H](n3cnnn3)[C@H](OC)C2)CC(=O)[C@H](C)/C=C(\C)[C@@H](O)[C@@H](OC)C(=O)[C@H](C)C[C@H](C)/C=C/C=C/C=C/1C [Zotarolimus(ABT-578)]	0.888 ± 0.073
CC(=O)Oc1cccc2c1C(=O)c1c(OC(C)=O)cc(C(=O)O)cc1C2=O [Diacerein]	1.11 ± 0.023
CC1(C)C=C(CN2C/C(=C\c3ccc(F)cc3)C(=O)/C(=C/c3ccc(F)cc3)C2)C(C)(C)N1O	0.8405 ± 0.0057

Structure (SMILES)	relative cell viability
C=CC(=O)N1CC(=Cc2ccc([N+](=O)[O-])cc2)C(=O)C(=Cc2ccc([N+](=O)[O-])cc2)C1	0.0554 ± 0.0028
CNC(=O)c1c(F)cccc1Nc1nc(Nc2cc3c(cc2OC)CCN3C(=O)CN(C)C)nc2[nH]ccc12	1.06 ± 0.052
CC[C@@H](C)Nc1cc(C(=O)N[C@H]2C[C@H]3CC[C@@H](C2)N3c2ccc(C(=O)C3CC3)cn2)c(C)cc1C(N)=O	0.449 ± 0.023
O=C(O)c1cc(/N=N/c2ccc(S(=O)(=O)Nc3ccccn3)cc2)ccc1O [Sulfasalazine]	1.04 ± 0.026
CCc1nc(-c2cccc(C)c2)c(-c2ccnc(NC(=O)c3ccccc3)c2)s1	1.0779 ± 0.0008
Cc1ccc([N+](=O)[O-])cc1S(=O)(=O)N(C)/N=C/c1cnc2ccc(Br)cn12	0.287 ± 0.012
COc1cc(C(C)=O)ccc1O [Apocynin]	1.07 ± 0.059
CCCCOc1c(C(=O)c2c(F)cc(C)cc2F)c[nH]c2nncc1-2	0.904 ± 0.014
CCOC(=O)CCNc1cc(N2CCc3ccccc3CC2)nc(-c2ccccn2)n1	0.957 ± 0.1
CNC[C@@H](O)c1ccc(O)c(O)c1 [L-Adrenaline]	1.06 ± 0.028
COCC[n+]1c2c(n(Cc3cnccn3)c1C)C(=O)c1ccccc1C2=O [YM155 (Sepantronium Bromide)]	0.0556 ± 0.0047
CC1(C)S[C@@H]2[C@H](NC(=O)[C@H](NC(=O)N3CCNC3=O)c3ccccc3)C(=O)N2[C@H]1C(=O)O [Azlocillin sodium salt]	1.09 ± 0.026
CC(C)(OCc1nn(Cc2ccccc2)c2ccccc12)C(=O)O [Bindarit]	1.1 ± 0.053
C=C[C@]1(C)C[C@@H](OC(=O)CS[C@@H]2C[C@H]3CC[C@@H](C2)N3C)[C@]2(C)[C@H](C)CC[C@]3(CCC(=O)[C@H]32)[C@@H](C)[C@@H]1O [Retapamulin]	1.29 ± 0.028
CCC[C@@H]1C[C@@H](C(=O)N[C@@H]([C@H]2O[C@H](SC)[C@H](O)[C@@H](O)[C@H]2O)[C@@H](C)O)N(C)C1 [Lincomycin HCl]	1.12 ± 0.073
CCC(=O)Nc1cccc(Oc2nc(Nc3ccc(N4CCN(C)CC4)cc3OC)ncc2Cl)c1	1.16 ± 0.059
Clc1ccc(Nc2nnc(Cc3ccncc3)c3ccccc23)cc1 [Vatalanib (PTK787) 2HCl]	1.16 ± 0.022
CN(C)Cc1ccc(S(=O)(=O)n2ccc(/C=C/C(=O)NO)c2)cc1 [Resminostat]	0.908 ± 0.028
Cc1[nH]c2ccccc2c1CCNCc1ccc(/C=C/C(=O)NO)cc1 [Panobinostat (LBH589)]	0.0672 ± 0.00084
Cc1[nH]c2ccccc2c1CCNC(=O)c1cccs1	1.08 ± 0.069
COc1ccc(-c2coc3cc(O)ccc3c2=O)cc1 [Formononetin]	0.901 ± 0.044
O=C(O)c1ccc(C=C2SC(=S)N(c3cccc(C(F)(F)F)c3)C2=O)cc1	1.04 ± 0.026
O=C(CCCN1CC=C(n2c(=O)[nH]c3ccccc32)CC1)c1ccc(F)cc1 [Droperidol]	1.08 ± 0.044
Cc1ccc(S(=O)(=O)c2ccc([N+](=O)[O-])o2)cc1	0.286 ± 0.0092

Structure (SMILES)	relative cell viability
NC(=O)N/N=C/c1ccc([N+](=O)[O-])o1 [Nitrofural]	1.02 ± 0.057
COc1ccc(/C=C/C(=O)C2(C(=O)/C=C/c3ccc(OC)c(OC)c3)CCCCC2)cc1OC	0.726 ± 0.088
Cc1c(F)cc(C(=O)NC2CC2)cc1-c1ccc(C(=O)NCC(C)(C)C)cn1	0.959 ± 0.18
Cc1c(Nc2ncccc2C(=O)O)cccc1C(F)(F)F [Flunixin Meglumin]	0.994 ± 0.028
COc1cc2c(cc1OC)CN(CCc1ccc(NC(=O)c3cccc4c(=O)c5cccc(OC)c5[nH]c34)cc1)CC2	1.03 ± 0.056
CNCCc1ccccn1 [Betahistine 2HCl]	0.903 ± 0.18
COC1=CC(=O)C[C@@H](C)[C@]12Oc1c(Cl)c(OC)cc(OC)c1C2=O [Griseofulvin]	1.12 ± 0.06
O[C@@H](COc1cccc2ncccc12)CN1CCN(C2c3ccccc3[C@@H]3[C@H](c4ccccc42)C3(F)F)CC1 (some centres not stated)	1.14 ± 0.082
CCn1c(N)c(C(=O)NC)c(=O)c2ccc(C#CC(C)(O)COC)nc21 (configuration not stated)	0.979 ± 0.17
Cc1nc(=O)c2cc(CN(C)c3ccc(C(=O)N[C@@H](CCC(=O)O)C(=O)O)s3)ccc2[nH]1 [Raltitrexed]	1.07 ± 0.086
C#CCC(Cc1cnc2nc(N)nc(N)c2n1)c1ccc(C(=O)N[C@@H](CCC(=O)O)C(=O)O)cc1 (some centres not stated) [Pralatrexate]	0.1336 ± 0.00088
CN(Cc1cnc2nc(N)nc(N)c2n1)c1ccc(C(=O)N[C@@H](CCC(=O)O)C(=O)O)cc1 [Methotrexate]	0.143 ± 0.0081
CC(C)c1cnn2c(NCc3ccccc3)cc(NCCCCCCN)nc12	1.08 ± 0.063
CNC(=O)CN1CCC(Oc2cc3c(Nc4cccc(Cl)c4F)ncnc3cc2OC)CC1 [AZD8931 (Sapitinib)]	1.21 ± 0.015
Cc1c(C(N)=O)cc([N+](=O)[O-])cc1[N+](=O)[O-] [Dinitolmide]	1.0978 ± 0.00018
Cc1ccccc1C(C(=O)NC1CCCCC1)N(C(=O)Cn1ccnc1C)c1cccc(F)c1 (configuration not stated)	0.989 ± 0.22
CCCCCCCCCCCCCCCC[N+](C)(C)C [Cetrimonium Bromide (CTAB)]	1.05 ± 0.039
CC1=NN(c2ccc(C(=O)O)cc2)C(=O)C1=Cc1ccc(-c2cc(C)c(C)cc2[N+](=O)[O-])o1	1.04 ± 0.022
Nc1nc(CC(=O)Nc2ccc(CCNC[C@H](O)c3ccccc3)cc2)cs1 [Mirabegron]	0.954 ± 0.11
NC(=O)c1cccc(-c2cccc(OC(=O)NC3CCCCC3)c2)c1	1.17 ± 0.024
CC#CC(=O)Nc1ccc2ncnc(Nc3cccc(Br)c3)c2c1	0.773 ± 0.043
CN(C)c1ccc(C(=C2C=CC(=[N+](C)C)C=C2)c2ccc(N(C)C)cc2)cc1 [Crystal Violet]	0.278 ± 0.006
CN(C)C(=O)c1cc2cnc(Nc3ccc(N4CCNCC4)cn3)nc2n1C1CCCC1	1.147 ± 0.008
Nc1c(CC(=O)O)cccc1C(=O)c1ccc(Br)cc1 [Bromfenac Sodium]	1.09 ± 0.046

— the supplement of paper PMC10670038
